From ChEMBL document CHEMBL3988442, “University of Dundee, Small-Polar-MMV Screening Library” (2021) come the findings set out here.

For some of these results: Measured potencies and affinities stand elsewhere.

What all share (design): scale not given: direction of the effect not stated beside the values
The target of experiment [1] is Protein translocase subunit SecA (Escherichia coli (strain K12)) (UniProt P10408). Put plainly: Assay to Identify E. coli SecA ATPase Inhibitors. It is filed as functional. Particulars: 30 µM.
Chain of Protein translocase subunit SecA (Escherichia coli (strain K12)) (P10408 whole entry): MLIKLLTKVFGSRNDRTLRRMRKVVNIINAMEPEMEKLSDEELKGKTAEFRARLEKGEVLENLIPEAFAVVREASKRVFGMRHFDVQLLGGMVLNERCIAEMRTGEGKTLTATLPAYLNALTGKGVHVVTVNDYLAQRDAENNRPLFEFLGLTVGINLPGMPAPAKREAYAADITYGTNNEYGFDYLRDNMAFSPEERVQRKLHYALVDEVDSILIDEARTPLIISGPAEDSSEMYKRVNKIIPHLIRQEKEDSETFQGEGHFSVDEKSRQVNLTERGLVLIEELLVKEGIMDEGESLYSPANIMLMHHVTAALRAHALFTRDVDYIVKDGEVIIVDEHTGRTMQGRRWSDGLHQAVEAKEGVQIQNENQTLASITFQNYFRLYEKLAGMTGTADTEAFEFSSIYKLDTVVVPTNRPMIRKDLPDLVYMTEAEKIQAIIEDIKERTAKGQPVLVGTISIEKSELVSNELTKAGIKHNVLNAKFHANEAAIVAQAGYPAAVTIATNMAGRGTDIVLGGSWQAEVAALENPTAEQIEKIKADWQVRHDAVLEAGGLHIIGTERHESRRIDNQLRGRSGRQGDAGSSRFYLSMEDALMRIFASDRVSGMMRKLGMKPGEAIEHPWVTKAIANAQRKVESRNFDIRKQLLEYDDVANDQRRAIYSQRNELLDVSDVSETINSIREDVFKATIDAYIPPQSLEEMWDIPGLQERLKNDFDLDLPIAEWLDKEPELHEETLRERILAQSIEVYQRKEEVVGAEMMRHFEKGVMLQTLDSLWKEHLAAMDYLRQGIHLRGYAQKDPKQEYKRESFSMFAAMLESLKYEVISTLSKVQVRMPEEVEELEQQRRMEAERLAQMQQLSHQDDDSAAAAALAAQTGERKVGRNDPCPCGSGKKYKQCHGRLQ
The target in experiment [2] is T1, Ubiquitin-activating enzyme e1, putative (Leishmania donovani (strain BPK282A1)) (UniProt E9BSI1).
T1 sequence (whole entry): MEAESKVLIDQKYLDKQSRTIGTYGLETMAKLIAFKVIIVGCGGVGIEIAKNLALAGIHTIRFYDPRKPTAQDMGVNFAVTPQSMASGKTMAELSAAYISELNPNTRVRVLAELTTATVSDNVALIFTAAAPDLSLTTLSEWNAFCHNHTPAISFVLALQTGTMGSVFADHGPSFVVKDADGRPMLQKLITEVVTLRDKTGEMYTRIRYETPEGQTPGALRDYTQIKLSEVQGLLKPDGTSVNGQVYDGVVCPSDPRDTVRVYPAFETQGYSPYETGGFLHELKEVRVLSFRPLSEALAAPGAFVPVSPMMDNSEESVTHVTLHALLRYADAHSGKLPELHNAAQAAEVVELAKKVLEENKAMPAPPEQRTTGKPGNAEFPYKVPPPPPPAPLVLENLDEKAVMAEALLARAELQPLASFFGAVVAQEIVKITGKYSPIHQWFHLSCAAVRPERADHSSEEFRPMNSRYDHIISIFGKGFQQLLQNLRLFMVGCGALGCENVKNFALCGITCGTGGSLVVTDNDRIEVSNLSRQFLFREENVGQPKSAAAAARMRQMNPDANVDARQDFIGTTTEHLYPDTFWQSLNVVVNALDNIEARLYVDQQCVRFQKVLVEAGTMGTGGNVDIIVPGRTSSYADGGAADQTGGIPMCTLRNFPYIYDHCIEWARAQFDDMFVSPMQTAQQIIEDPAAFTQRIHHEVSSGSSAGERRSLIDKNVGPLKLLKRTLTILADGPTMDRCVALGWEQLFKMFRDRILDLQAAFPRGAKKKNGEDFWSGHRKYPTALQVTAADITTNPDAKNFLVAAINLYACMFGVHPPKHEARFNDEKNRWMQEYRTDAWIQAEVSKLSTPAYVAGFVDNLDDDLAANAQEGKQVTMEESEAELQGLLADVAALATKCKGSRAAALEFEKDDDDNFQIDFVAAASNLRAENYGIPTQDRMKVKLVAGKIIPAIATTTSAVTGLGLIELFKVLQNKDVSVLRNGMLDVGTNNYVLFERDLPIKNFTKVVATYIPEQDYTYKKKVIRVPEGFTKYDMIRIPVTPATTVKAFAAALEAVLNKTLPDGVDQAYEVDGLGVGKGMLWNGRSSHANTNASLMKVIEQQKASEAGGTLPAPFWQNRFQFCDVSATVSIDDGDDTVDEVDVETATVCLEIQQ
As to the kind of experiment: Leishmania donovani Ubiquitin Activating Enzyme (LdE1). Format: functional. As to conditions: 30 µM.

The target of experiment [3] is AMP-activated protein kinase, AMPK (Homo sapiens) (UniProt P54646+O43741+P54619+Q9UGJ0+Q9Y478+Q13131+Q9UGI9). As to the kind of experiment: AMP-dependent Kinase enzyme assay. An in vitro enzyme assay that detects ADP turnover that is directly proportional to AMPK activity. This uses naive AMPK that is activated during the assay with MK-8722. It is filed as functional. Particulars: 30 µM.

For experiment [4], the target named is Sialic acid-binding Ig-like lectin 9 (Homo sapiens) (UniProt Q9Y336). Put plainly: Hs-Siglec9 ALPHAscreen SOP 20170721. As to conditions: 10 µM. For orientation: Bead proximity is the source of the signal in Alpha formats.
Chain of Sialic acid-binding Ig-like lectin 9 (Homo sapiens) (Q9Y336 whole entry): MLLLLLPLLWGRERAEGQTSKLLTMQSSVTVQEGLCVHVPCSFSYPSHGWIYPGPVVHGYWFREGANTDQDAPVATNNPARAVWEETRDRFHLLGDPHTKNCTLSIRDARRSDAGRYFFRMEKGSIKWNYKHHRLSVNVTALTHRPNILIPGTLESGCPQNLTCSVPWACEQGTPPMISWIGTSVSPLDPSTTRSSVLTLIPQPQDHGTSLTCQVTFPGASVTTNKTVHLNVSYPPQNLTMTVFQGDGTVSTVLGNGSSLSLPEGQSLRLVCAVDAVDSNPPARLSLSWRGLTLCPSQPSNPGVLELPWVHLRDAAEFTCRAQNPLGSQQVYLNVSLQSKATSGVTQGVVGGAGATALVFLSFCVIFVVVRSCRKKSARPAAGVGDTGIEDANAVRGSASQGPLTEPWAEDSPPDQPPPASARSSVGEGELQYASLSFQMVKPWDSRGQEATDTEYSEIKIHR
Another experiment concerns Trypanosoma cruzi. As to the kind of experiment: Trypanosoma cruzi phosphomannomutase and mannose-1-phosphate guanylyltransferase assay. Format: functional. Particulars: 10 µM.
The target of experiment [5] is T2, Arginase-2, mitochondrial (Homo sapiens) (UniProt P78540).
T2 sequence (whole entry): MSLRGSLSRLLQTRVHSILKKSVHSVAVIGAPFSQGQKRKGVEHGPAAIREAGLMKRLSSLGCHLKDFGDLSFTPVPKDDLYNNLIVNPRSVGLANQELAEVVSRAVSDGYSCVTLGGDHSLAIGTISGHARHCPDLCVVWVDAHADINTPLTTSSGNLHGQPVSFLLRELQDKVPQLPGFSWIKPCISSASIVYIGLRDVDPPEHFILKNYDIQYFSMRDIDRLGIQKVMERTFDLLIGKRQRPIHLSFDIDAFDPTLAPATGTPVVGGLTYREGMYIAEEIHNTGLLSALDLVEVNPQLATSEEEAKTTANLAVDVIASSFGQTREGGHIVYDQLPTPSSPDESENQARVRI
As to the kind of experiment: in vitro enzyme assay to detect the production of urea directly proportional to the activity of Arginase II. Also: in the data most compounds retested in dose-response had high values. Format: functional. As to conditions: 33.3 µM.

The target in experiment [6] is T3, Proteasome subunit beta (Trypanosoma cruzi) (UniProt O96673).
T3 sequence (whole entry): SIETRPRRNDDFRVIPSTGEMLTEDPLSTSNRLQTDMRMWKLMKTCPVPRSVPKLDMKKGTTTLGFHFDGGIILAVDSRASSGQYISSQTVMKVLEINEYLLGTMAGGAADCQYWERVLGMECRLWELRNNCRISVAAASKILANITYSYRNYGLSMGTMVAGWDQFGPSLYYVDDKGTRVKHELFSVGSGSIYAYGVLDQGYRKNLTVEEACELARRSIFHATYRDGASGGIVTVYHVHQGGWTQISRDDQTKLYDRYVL
Put plainly: Trypanosoma cruzi proteasome chymotrypsin-like activity (TcProtChymo) assay. Also: in the data most compounds retested in dose-response had high values. It is filed as functional. As to conditions: 9.37 µM.

A further experiment is filed under the species Homo sapiens. As to the kind of experiment: To identify inhibition of the IFN signalling (Jak-Stat) pathway via expression of an eGFP reporter gene under the control of an IFN-stimulated response element (ISRE) containing MxA promoter. Particulars: 30 µM. It is filed as functional. A general note: A reporter such as luciferase makes a cellular process visible.

Experiment [7] addresses T4, Tyrosyl-tRNA synthetase, putative (Trypanosoma cruzi (strain CL Brener)) (UniProt Q4DSP6).
T4 sequence (whole entry): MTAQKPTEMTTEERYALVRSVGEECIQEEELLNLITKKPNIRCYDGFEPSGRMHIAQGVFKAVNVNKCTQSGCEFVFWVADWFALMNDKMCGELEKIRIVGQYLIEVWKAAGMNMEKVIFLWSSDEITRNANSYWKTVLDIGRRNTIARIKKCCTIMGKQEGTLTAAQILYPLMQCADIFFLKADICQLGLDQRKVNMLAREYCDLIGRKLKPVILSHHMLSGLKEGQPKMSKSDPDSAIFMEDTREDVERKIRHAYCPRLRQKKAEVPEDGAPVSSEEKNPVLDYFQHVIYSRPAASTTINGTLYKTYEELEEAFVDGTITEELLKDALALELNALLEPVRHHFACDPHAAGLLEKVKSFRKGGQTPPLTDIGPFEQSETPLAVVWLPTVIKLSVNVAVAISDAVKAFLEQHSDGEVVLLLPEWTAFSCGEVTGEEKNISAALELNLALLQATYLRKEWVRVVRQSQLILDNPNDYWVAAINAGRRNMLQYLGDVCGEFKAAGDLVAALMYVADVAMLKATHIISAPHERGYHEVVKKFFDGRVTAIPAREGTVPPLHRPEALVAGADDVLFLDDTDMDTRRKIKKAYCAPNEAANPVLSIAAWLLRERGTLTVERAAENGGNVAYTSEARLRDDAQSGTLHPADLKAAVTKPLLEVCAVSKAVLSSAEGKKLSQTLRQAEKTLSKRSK
As to the kind of experiment: Trypanosoma cruzi tyrosyl tRNA synthetase (TcYRS) _High Tyrosine SOP. Also: in the data most compounds retested in dose-response had high values. Particulars: 30 µM. Format: functional.

Experiment [8] has as its target T4, Tyrosyl-tRNA synthetase, putative (Trypanosoma cruzi (strain CL Brener)). As to the kind of experiment: Trypanosoma cruzi tyrosyl tRNA synthetase (TcYRS) SOP. It is filed as functional. As to conditions: 30 µM.
In experiment [9] the target is Chromo domain-containing protein 1 (Saccharomyces cerevisiae (strain ATCC 204508 / S288c) (Baker's yeast)) (UniProt P32657). Put plainly: ScCHD-1 Enzyme Inhibition Assay. Also: in the data most compounds retested in dose-response had high values. It is filed as functional. As to conditions: 30 µM.
Chain of Chromo domain-containing protein 1 (Saccharomyces cerevisiae (strain ATCC 204508 / S288c) (Baker's yeast)) (P32657 whole entry, the tested form may be a part): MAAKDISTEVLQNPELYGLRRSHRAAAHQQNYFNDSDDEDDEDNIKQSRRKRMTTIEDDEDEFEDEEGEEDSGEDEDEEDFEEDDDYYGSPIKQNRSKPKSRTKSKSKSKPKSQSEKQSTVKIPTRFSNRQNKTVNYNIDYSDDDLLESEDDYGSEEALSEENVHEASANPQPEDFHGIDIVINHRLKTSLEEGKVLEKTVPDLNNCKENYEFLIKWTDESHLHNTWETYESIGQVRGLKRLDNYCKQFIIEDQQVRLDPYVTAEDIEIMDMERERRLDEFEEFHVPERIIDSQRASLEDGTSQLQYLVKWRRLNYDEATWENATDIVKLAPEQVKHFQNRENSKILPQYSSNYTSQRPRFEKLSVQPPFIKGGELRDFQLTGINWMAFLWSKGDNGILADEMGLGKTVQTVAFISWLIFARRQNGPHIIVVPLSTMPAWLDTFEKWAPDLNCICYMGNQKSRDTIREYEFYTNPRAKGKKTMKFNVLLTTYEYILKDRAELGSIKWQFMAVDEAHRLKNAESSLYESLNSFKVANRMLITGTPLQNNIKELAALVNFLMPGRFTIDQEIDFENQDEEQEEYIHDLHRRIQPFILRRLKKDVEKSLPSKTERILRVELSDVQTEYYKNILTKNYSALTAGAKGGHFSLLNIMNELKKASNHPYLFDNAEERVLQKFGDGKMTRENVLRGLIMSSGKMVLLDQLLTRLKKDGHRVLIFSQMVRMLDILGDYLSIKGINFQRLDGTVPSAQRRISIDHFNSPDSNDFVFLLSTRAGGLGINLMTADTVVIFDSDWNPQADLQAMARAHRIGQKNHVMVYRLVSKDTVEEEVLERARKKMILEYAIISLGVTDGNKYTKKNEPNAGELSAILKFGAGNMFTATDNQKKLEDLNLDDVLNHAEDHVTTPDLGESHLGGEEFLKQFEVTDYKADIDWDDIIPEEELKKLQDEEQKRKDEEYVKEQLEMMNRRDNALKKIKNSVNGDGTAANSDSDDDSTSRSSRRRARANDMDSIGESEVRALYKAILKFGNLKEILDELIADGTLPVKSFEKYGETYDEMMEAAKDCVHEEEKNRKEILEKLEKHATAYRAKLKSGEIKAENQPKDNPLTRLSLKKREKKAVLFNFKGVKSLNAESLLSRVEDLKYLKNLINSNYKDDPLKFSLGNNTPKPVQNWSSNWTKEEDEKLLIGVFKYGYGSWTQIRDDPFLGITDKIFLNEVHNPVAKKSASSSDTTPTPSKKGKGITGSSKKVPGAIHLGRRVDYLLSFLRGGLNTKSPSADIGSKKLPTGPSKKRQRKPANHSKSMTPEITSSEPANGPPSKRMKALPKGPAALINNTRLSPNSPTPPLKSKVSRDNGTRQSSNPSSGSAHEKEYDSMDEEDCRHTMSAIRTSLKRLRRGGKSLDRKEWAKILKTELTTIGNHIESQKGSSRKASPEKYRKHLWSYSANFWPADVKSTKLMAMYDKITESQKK

For `CN(CCCNC(=O)N1CCCC1c1ccsc1)c1ccccn1` (stereo unspecified), the Percent Effect is -0.565% in [1]; 28.6% in experiment [2]; -13.6% in experiment [3]; -0.894% in experiment [4]; 1.5% in the experiment with Trypanosoma cruzi; 3.92% in [5]. The Percent Effect in [6] was 12.5%; in the experiment listed under Homo sapiens it was 25.5%; in experiment [7], 9.71%; in experiment [8] it was 19.5%; in experiment [9] it was -10.5%.

`O=C(NCc1cc(=O)n2c(n1)CN(CC1CCOC1)CCC2)C1CC1` (stereo unspecified): the Percent Effect in [1] was 0.233%; in [2], 2.74%; in [3] it was -1.09%; in experiment [4], 5.91%; with Trypanosoma cruzi, 6.35%; in experiment [5], -0.399%. The Percent Effect in [6] is 6.76%; in the experiment filed under Homo sapiens it was -4.97%; in [7], 3.12%; in experiment [8], 11.1%; in experiment [9], -3.69%.

For the compound `COc1cc(CNC(=O)CNc2cc(Cl)ccc2OC)ccn1`, the Percent Effect in experiment [1] was -4.04%; in [2], 0%; in experiment [3], -0.0708%; in experiment [4], 2.86%; in the experiment with Trypanosoma cruzi it was -2.55%; in experiment [5], 0.802%. The Percent Effect in experiment [6] is 3.6%; in the experiment filed under Homo sapiens, 9.38%; in [7], -4.43%; in experiment [8], 3.7%; in [9] it was 0.373%.

For `CN1CCCC(CNC(=O)N2CCN(Cc3ccon3)CC2)C1` (stereo unspecified), the Percent Effect in experiment [1] is -5.29%; in experiment [2], 2.67%; in [3], -3.4%; in [4] it was 1.23%; in the experiment with Trypanosoma cruzi, 3.02%; in [5], -1.04%. Further, the Percent Effect is 1.74% in [6]; 5.23% in the experiment filed under Homo sapiens; 4.92% in experiment [7]; 8.64% in [8]; -5.38% in experiment [9].

With `Cc1cnn(CC2CCCCN2CCC(=O)Nc2cc(C)on2)c1` (stereo unspecified), the Percent Effect in experiment [1] was -4.7%; in [2] it was 3.8%; in experiment [3], -0.138%; in experiment [4], 0.417%; in the experiment on Trypanosoma cruzi it was 0.308%; in [5], -1.07%. The Percent Effect was 11.7% in [6]; -10.4% in the experiment filed under Homo sapiens; 1.04% in experiment [7]; 12.7% in [8]; -13.7% in [9].

Consider `O=C(c1ccsc1)N1CCOC2(CCN(Cc3cccnc3)CC2)C1`, for which the Percent Effect in experiment [1] was -1.61%; in experiment [2], -2.67%; in experiment [3], 3.67%; in experiment [4], 7.65%; in the experiment with Trypanosoma cruzi, 0.579%; in [5] it was -3.4%. In addition, the Percent Effect in experiment [6] is 8.38%; in the experiment listed under Homo sapiens it was -17%; in experiment [7] it was 3.12%; in [8], 5%; in [9], -6.25%.

For `O=C(NCc1cnc2n1CCN(Cc1ccsc1)CC2)C1CCC1`, the Percent Effect in experiment [1] is -5.62%; in experiment [2], 8.11%; in experiment [3] it was -0.353%; in experiment [4] it was 4.49%; with Trypanosoma cruzi, 0.293%; in experiment [5], 3.72%. The Percent Effect in [6] is 5.24%; in the experiment filed under Homo sapiens it was -5.3%; in experiment [7], 7.53%; in [8], 13.6%; in [9], -4.47%.

Regarding `FC(F)(F)c1cc(N2CCc3ncnc(NC4CC4)c3CC2)ncn1`, the Percent Effect in experiment [1] was -1.41%; in experiment [2] it was 13.3%; in experiment [3] it was 11.7%; in [4], -4.57%; in the experiment on Trypanosoma cruzi, -3.86%; in [5], -57.5%. In addition, the Percent Effect in [6] was 14.4%; in the experiment filed under Homo sapiens it was 10.9%; in experiment [7], 5.21%; in experiment [8], -5%; in experiment [9], -8.14%.

For `c1ccc2sc(CN3CCOC(Cn4cccn4)C3)nc2c1` (stereo unspecified), the Percent Effect in experiment [1] was -6.08%; in [2], 5.41%; in experiment [3], -3.49%; in experiment [4] it was 1.12%; with Trypanosoma cruzi it was -4.06%; in experiment [5], -2%. In addition, the Percent Effect in experiment [6] was 0%; in the experiment filed under Homo sapiens, 24.4%; in [7] it was -0.493%; in [8], -8.64%; in experiment [9] it was -0.731%.

Take `CC(C)S(=O)(=O)NCC1CCCN(C(=O)c2cccnc2)C1` (stereo unspecified): the Percent Effect in [1] is -1.12%; in experiment [2] it was 11%; in experiment [3], -1.03%; in [4], -2.93%; in the experiment on Trypanosoma cruzi, -3.53%; in experiment [5], 0.455%. The Percent Effect in [6] was 21.3%; in the experiment filed under Homo sapiens, 15%; in [7] it was 3.23%; in experiment [8], 10%; in experiment [9] it was -3.28%.

Turning to `COc1ccc(OC)c(CN2CCCCCC2c2cccs2)c1` (stereo unspecified), the Percent Effect in experiment [1] was -4.16%; in [2], -7.79%; in experiment [3], -2.05%; in experiment [4], -14.1%; in the experiment on Trypanosoma cruzi, 7.59%; in [5], 3.23%. The Percent Effect in experiment [6] is 9.05%; in the experiment listed under Homo sapiens it was 8.15%; in experiment [7] it was -5.29%; in [8] it was -32%; in experiment [9], -9.84%.
